Common to all, as to assay: DAPPL (digital affinity profiling via proximity ligation, sequencing); 10 mM Tris-HCl pH 7.5, 50 mM NaCl, 1 mM DTT, 4% glycerol, room temperature, 30 min; GST-TFs on glutathione beads, 16-mer random dsDNA library, 0.1% formaldehyde crosslink after washing; high values mean tight binding
The target of one experiment is T1, FEV (Homo sapiens, UniProt Q99581 1-238).
T1 sequence: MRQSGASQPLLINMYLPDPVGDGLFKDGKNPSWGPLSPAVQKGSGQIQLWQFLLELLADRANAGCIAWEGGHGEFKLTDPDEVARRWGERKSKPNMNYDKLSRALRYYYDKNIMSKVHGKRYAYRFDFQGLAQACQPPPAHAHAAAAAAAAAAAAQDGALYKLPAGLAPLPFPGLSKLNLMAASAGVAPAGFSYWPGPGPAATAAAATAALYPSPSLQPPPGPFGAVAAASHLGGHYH
The conditions noted are these: protein: recombinant; tags: N-terminal GST; dsDNA, one strand shown. In short, it runs like this: (§1)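 A tag-only sample was pooled with DNA-barcoded human transcription factors that had been expressed in yeast as GST fusions and captured on glutathione beads. The pools were incubated for 30 min at room temperature with 200 nmole of a random double-stranded 16-mer DNA library in Tris/NaCl/DTT/glycerol buffer, then washed, crosslinked with 0.1% formaldehyde, proximity-ligated (BsaI/T4 ligase, 1 h, 37 °C), PCR-amplified and sequenced on an Illumina NextSeq500. Binding signal is each hexamer's read frequency for a factor divided by its frequency for the tag-only sample.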

The target in another experiment is ETV5 (Homo sapiens, UniProt P41161 1-510). The conditions noted are these: protein: recombinant; tags: N-terminal GST; dsDNA, one strand shown. In short, it runs like this:
as §1

For another experiment, the target named is HSF1 (Homo sapiens, UniProt Q00613 1-529). The conditions noted are these: protein: recombinant; tags: N-terminal GST; chain copies: 3; dsDNA, one strand shown. The procedure, abridged:
as §1

The target in a further experiment is T2, SPIC (Homo sapiens, UniProt Q8N5J4 1-248).
T2 sequence: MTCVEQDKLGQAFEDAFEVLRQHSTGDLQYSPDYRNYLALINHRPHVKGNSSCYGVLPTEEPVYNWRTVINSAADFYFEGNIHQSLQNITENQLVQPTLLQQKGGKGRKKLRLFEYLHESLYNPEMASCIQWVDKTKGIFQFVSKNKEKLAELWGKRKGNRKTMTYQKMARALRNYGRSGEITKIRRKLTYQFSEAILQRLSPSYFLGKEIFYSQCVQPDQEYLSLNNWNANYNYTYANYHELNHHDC
Particulars: protein: recombinant; tags: N-terminal GST; dsDNA, one strand shown. The procedure, abridged:
as §1

A further experiment deals with ELF4 (Homo sapiens, UniProt Q99607 1-663). The conditions noted are these: protein: recombinant; tags: N-terminal GST; dsDNA, one strand shown. In short, it runs like this: as §1
Sequence of ELF4 (Q99607 whole entry): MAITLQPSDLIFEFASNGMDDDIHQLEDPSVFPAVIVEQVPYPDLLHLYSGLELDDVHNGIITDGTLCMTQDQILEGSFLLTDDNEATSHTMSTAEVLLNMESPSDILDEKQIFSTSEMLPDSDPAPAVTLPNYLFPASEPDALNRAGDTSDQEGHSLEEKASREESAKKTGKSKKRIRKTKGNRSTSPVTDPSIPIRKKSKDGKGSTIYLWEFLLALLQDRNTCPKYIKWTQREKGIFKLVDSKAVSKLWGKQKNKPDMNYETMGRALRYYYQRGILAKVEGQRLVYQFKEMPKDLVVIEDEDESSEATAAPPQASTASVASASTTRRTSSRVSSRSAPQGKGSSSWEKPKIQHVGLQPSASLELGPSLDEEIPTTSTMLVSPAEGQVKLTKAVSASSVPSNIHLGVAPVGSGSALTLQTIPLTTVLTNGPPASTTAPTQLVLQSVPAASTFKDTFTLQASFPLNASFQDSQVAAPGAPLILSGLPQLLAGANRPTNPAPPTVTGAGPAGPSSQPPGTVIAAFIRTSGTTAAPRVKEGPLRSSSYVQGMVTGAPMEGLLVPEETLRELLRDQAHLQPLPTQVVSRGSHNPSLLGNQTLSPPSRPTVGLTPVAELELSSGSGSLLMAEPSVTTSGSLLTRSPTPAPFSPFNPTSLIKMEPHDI
A further experiment concerns the target T3, ELK4 (Homo sapiens, UniProt P28324-2 1-405).
T3 sequence: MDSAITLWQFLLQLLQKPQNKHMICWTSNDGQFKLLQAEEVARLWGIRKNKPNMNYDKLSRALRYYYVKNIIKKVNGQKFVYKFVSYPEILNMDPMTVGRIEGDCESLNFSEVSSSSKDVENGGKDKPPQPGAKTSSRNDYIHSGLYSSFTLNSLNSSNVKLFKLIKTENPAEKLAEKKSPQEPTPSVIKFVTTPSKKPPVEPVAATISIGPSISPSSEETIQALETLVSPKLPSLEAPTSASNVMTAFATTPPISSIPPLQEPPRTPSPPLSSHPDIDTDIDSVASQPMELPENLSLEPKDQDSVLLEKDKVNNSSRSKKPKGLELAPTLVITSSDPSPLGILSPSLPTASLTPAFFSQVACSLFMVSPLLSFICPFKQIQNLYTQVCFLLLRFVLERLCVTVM
Particulars: protein: recombinant; tags: N-terminal GST; dsDNA, one strand shown. In short, it runs like this: as §1

A further experiment addresses T4, ETV2 (Homo sapiens, UniProt O00321 1-342).
T4 sequence: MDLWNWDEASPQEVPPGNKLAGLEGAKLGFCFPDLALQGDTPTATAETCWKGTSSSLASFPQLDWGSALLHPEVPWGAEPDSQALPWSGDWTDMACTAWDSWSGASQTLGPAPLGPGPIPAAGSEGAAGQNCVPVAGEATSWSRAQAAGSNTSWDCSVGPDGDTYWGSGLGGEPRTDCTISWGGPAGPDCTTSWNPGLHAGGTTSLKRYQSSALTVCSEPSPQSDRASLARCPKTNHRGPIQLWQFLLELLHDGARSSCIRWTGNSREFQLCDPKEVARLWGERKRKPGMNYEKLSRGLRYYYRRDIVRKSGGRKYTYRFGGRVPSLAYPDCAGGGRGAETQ
The conditions noted are these: protein: recombinant; tags: N-terminal GST; dsDNA, one strand shown. The procedure, abridged:
as §1

For another experiment, the target named is T5, ELF3 (Homo sapiens, UniProt P78545 1-371).
T5 sequence: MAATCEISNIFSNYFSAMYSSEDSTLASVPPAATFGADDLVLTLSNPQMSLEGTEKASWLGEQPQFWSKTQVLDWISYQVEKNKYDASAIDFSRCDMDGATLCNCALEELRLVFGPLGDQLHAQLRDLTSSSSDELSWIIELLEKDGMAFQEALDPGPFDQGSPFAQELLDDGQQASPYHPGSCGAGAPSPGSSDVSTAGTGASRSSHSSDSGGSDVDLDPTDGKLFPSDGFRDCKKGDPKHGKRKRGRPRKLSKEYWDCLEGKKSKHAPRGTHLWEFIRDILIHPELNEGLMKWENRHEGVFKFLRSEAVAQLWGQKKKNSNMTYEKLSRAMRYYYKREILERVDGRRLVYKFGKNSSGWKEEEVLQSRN
Particulars: protein: recombinant; tags: N-terminal GST; dsDNA, one strand shown. In short, it runs like this: as §1

In another experiment the target is CRX (Homo sapiens, UniProt O43186 1-299). Particulars: protein: recombinant; tags: N-terminal GST; dsDNA, one strand shown. The procedure, abridged: as §1
Sequence of CRX (O43186 whole entry): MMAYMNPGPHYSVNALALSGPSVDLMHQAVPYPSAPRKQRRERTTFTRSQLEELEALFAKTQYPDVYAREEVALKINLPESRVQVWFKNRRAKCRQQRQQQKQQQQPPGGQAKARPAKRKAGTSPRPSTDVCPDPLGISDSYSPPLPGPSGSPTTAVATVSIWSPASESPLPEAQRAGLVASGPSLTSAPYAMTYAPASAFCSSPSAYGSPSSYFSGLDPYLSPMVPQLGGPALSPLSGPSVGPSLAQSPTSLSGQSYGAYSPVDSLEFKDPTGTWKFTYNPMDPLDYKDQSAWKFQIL
The target of another experiment is ETV1 (Homo sapiens, UniProt P50549 1-477). The conditions noted are these: protein: recombinant; tags: N-terminal GST; dsDNA, one strand shown. The procedure, abridged:
as §1

The target in the next experiment is T6, ERF (Homo sapiens, UniProt P50548 1-548).
T6 sequence: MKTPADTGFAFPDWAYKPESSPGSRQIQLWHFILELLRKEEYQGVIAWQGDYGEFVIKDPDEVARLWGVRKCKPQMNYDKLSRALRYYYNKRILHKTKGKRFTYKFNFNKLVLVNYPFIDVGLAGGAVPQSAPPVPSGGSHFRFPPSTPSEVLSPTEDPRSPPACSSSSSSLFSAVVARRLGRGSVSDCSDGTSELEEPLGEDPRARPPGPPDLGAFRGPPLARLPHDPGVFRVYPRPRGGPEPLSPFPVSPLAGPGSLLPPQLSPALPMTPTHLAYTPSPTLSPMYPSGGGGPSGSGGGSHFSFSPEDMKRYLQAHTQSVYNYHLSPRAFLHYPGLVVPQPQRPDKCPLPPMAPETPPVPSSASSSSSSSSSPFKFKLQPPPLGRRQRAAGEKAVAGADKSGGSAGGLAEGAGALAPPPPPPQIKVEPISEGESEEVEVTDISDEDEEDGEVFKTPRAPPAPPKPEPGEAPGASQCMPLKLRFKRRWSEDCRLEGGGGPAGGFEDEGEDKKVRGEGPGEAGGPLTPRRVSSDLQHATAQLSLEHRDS
Particulars: protein: recombinant; tags: N-terminal GST; dsDNA, one strand shown. The procedure, abridged:
as §1

The next experiment has as its target T7, ETV3L (Homo sapiens, UniProt Q6ZN32 1-361).
T7 sequence: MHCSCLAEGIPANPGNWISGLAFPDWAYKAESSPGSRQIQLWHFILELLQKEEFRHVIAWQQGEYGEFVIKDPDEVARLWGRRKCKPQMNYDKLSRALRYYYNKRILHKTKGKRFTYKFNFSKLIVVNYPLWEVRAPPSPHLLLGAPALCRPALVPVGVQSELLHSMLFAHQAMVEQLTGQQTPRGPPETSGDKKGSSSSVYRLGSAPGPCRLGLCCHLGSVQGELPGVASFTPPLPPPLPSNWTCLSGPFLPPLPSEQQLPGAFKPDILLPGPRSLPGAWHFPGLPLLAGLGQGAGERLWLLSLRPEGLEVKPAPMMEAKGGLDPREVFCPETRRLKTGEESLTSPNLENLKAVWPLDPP
Particulars: protein: recombinant; tags: N-terminal GST; dsDNA, one strand shown. The procedure, abridged: as §1

A further experiment deals with T8, ETS2 (Homo sapiens, UniProt P15036 1-469).
T8 sequence: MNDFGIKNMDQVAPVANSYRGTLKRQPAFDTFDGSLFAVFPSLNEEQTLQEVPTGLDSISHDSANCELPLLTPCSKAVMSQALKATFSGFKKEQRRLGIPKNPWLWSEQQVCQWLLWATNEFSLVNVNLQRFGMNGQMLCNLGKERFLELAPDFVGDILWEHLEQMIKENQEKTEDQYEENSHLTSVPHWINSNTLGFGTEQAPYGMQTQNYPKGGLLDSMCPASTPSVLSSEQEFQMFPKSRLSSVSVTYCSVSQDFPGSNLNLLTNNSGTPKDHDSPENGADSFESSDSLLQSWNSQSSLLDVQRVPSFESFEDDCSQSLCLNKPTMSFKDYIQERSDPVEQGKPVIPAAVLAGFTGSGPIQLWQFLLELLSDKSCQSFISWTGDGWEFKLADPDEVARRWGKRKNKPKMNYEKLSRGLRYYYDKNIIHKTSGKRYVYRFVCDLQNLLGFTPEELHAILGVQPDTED
The conditions noted are these: protein: recombinant; tags: N-terminal GST; dsDNA, one strand shown. In short, it runs like this:
as §1

Another experiment has as its target T9, SPDEF (Homo sapiens, UniProt O95238 1-335).
T9 sequence: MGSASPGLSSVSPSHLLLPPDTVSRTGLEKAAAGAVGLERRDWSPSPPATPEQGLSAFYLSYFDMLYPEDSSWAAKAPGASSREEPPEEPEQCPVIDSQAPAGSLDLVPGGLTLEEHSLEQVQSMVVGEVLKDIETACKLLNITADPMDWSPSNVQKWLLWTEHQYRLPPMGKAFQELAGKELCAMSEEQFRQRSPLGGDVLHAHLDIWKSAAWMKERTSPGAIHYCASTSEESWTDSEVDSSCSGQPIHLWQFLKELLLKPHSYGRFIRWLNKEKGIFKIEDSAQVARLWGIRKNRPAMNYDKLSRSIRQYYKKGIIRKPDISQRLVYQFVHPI
Particulars: protein: recombinant; tags: N-terminal GST; dsDNA, one strand shown. The procedure, abridged:
as §1

A further experiment has as its target T10, ETV7 (Homo sapiens, UniProt Q9Y603 1-341).
T10 sequence: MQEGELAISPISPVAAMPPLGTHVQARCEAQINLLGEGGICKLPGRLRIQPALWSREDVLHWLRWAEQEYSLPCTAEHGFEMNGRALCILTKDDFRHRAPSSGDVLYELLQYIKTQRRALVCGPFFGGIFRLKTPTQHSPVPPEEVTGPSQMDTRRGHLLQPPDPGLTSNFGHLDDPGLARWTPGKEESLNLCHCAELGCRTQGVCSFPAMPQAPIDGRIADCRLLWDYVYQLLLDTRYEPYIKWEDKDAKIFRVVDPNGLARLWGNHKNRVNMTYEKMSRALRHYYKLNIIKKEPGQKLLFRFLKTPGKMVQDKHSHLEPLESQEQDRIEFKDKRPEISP
The conditions noted are these: protein: recombinant; tags: N-terminal GST; dsDNA, one strand shown. The procedure, abridged: as §1

The next experiment deals with T11, ELF5 (Homo sapiens, UniProt Q9UKW6-2 1-255).
T11 sequence: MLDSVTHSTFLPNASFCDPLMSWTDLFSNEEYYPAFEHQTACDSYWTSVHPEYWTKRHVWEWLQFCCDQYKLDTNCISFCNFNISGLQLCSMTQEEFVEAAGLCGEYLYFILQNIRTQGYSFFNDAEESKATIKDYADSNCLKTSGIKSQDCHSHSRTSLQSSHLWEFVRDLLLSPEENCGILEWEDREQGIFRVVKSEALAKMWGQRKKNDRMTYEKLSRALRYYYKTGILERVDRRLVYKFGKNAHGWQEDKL
The conditions noted are these: protein: recombinant; tags: N-terminal GST; dsDNA, one strand shown. The procedure, abridged:
as §1

The target of the next experiment is T12, ETV3 (Homo sapiens, UniProt P41162-2 1-143).
T12 sequence: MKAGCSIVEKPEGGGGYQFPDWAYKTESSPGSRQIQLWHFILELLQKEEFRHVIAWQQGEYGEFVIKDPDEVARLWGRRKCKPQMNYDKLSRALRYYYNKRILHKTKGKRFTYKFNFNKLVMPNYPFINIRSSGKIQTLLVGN
Particulars: protein: recombinant; tags: N-terminal GST; dsDNA, one strand shown. The procedure, abridged: as §1

The next experiment concerns the target ETV6 (Homo sapiens, UniProt P41212 1-452). The conditions noted are these: protein: recombinant; tags: N-terminal GST; dsDNA, one strand shown. In short, it runs like this:
as §1

Sequence of HSF1 (Q00613 whole entry): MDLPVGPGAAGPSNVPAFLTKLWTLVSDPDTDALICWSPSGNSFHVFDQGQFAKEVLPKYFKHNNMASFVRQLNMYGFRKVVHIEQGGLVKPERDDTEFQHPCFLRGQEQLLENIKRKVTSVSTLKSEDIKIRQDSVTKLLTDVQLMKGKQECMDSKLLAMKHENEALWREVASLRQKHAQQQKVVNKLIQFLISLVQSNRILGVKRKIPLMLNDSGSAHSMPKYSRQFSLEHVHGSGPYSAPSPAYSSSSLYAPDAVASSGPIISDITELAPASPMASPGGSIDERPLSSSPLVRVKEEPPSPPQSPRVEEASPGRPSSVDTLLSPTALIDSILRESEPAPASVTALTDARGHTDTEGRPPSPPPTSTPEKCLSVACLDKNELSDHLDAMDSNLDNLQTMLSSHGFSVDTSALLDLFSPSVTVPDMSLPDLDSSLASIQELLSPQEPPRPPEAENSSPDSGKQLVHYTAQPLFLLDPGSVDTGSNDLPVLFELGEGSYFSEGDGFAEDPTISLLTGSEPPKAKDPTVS
Sequence of ETV1 (P50549 whole entry): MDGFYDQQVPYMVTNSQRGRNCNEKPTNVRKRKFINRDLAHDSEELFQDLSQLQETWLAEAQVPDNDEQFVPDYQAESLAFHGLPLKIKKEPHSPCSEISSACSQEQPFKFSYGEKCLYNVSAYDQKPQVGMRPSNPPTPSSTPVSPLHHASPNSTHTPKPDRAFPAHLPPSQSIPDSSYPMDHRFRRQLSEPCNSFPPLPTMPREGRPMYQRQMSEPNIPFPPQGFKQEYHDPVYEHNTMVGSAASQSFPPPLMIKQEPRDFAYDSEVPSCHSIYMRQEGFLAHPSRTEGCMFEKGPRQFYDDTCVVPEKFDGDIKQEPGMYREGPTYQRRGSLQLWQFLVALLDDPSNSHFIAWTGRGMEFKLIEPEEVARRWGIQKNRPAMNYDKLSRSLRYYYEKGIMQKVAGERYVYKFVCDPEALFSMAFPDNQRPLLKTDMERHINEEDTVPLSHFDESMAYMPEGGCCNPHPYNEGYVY
Sequence of ETV5 (P41161 whole entry): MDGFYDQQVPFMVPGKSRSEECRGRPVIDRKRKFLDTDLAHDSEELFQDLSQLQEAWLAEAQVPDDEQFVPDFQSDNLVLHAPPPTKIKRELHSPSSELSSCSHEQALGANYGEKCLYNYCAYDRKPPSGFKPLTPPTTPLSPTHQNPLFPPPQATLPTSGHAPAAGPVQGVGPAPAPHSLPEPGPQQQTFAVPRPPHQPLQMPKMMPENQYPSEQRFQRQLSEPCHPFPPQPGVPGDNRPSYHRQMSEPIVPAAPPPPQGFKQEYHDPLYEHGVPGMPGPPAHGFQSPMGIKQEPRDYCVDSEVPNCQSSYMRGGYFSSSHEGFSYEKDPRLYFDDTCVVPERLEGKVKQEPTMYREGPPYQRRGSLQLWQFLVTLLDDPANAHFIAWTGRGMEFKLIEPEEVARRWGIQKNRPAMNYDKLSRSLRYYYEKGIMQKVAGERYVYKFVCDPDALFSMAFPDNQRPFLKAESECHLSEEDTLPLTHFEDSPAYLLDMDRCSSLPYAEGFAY
Sequence of ETV6 (P41212 whole entry): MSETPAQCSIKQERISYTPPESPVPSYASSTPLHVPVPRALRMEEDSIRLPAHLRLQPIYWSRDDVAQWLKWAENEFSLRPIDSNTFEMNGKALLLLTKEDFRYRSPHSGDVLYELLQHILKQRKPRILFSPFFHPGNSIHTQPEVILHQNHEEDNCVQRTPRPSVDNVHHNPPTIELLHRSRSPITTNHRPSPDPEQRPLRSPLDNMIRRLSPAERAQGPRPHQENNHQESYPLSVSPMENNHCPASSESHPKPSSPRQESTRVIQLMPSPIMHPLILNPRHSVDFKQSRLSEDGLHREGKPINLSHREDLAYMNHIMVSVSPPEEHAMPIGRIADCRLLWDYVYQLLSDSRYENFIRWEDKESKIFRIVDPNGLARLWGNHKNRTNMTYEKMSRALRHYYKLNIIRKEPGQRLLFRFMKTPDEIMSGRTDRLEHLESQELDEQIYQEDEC

As for GACTCT, the binding signal with FEV was 1.32 fold enrichment (6-mer frequency, TF over GST control); with ETV5 it was 1.26 fold enrichment (6-mer frequency, TF over GST control); in the experiment with HSF1 it was 1.26 fold enrichment (6-mer frequency, TF over GST control); with SPIC it was 1.55 fold enrichment (6-mer frequency, TF over GST control); with ELF4, 1.29 fold enrichment (6-mer frequency, TF over GST control); with ELK4, 1.28 fold enrichment (6-mer frequency, TF over GST control). For the same sequence, the binding signal in the experiment with ETV2 was 1.26 fold enrichment (6-mer frequency, TF over GST control); with ELF3, 1.28 fold enrichment (6-mer frequency, TF over GST control); in the experiment with CRX, 1.13 fold enrichment (6-mer frequency, TF over GST control); with ETV1, 1.32 fold enrichment (6-mer frequency, TF over GST control); with ERF, 1.58 fold enrichment (6-mer frequency, TF over GST control); with ETV3L, 1.32 fold enrichment (6-mer frequency, TF over GST control). Also, the binding signal with ETS2 was 1.36 fold enrichment (6-mer frequency, TF over GST control); with SPDEF, 1.21 fold enrichment (6-mer frequency, TF over GST control); with ETV7, 1.23 fold enrichment (6-mer frequency, TF over GST control); with ELF5 it was 1.22 fold enrichment (6-mer frequency, TF over GST control); with ETV3, 1.22 fold enrichment (6-mer frequency, TF over GST control); with ETV6 it was 1.16 fold enrichment (6-mer frequency, TF over GST control).

For the origin of these results see article PMC7862700, “An all-to-all approach to the identification of sequence-specific readers for epigenetic DNA modifications on cytosine”.
